Where “and” joins values, the source holds several entries; their conditions need not be identical. Equal values may be shown once. The full ranking holds about 5,300 compounds; the median of “PER2::LUC luminescence relative to vehicle control” is about 0.96, and the highest 2% start at about 1.3. This is one part of a sample in which the highest values are shown more often than they occur.
Tested on: mPer2Luc MEF
Experiment: PER2::LUC luminescence relative to vehicle control (fold of vehicle); higher = higher PER2::LUC reporter signal
Settings: 10 µM
Summary of the method: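 Each value gives PER2::LUC luminescence as fold of vehicle control, measured with the ONE-Glo luciferase assay system in mouse embryonic fibroblasts carrying the mPer2Luc reporter. Cells grown in DMEM with 10% FBS at 37 °C and 5% CO2 were seeded at ~3000 per well in 384-well plates. Library compounds were added at 10 μM 48 h later, and readings were taken 24 h and 30 h after treatment.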

## CCCC(=O)NCCc1c(I)[nH]c2ccc(OC)cc12
Time after treatment 24 h
  PER2::LUC luminescence: 0.668
Time after treatment 30 h
  PER2::LUC luminescence: 0.814

## C[C@H](NCc1ccc(OCc2cccc(F)c2)cc1)C(N)=O
Time after treatment 24 h
  PER2::LUC luminescence: 1.22 and 1.67
Time after treatment 30 h
  PER2::LUC luminescence: 1.5 and 1.51

## CC(C)NCC(O)COc1ccc(CC(N)=O)cc1 (stereo not given)
Time after treatment 24 h
  PER2::LUC luminescence: 1.26
Time after treatment 30 h
  PER2::LUC luminescence: 1.06

## CC(=O)Nc1ccc(O)cc1
Time after treatment 24 h
  PER2::LUC luminescence: 0.846
Time after treatment 30 h
  PER2::LUC luminescence: 0.81

## O=C(Nc1ccc(Cl)cc1)c1cc(Br)ccc1O
Time after treatment 24 h
  PER2::LUC luminescence: 0.822
Time after treatment 30 h
  PER2::LUC luminescence: 0.728

## C/C(O)=C(\C#N)C(=O)Nc1ccc(C(F)(F)F)cc1
Time after treatment 24 h
  PER2::LUC luminescence: 1.32 and 1.08
Time after treatment 30 h
  PER2::LUC luminescence: 1.56 and 1.07

## O=C(NC[C@@H]1CN(c2ccc(N3CCOCC3=O)cc2)C(=O)O1)c1ccc(Cl)s1
Time after treatment 24 h
  PER2::LUC luminescence: 0.948
Time after treatment 30 h
  PER2::LUC luminescence: 0.975

## CC(=O)Nc1ccc(NC(=S)NC(=O)c2ccc(C(C)(C)C)cc2)cc1
Time after treatment 24 h
  PER2::LUC luminescence: 0.812
Time after treatment 30 h
  PER2::LUC luminescence: 0.973

## CCN1CCC[C@H]1CNC(=O)c1c(OC)ccc(Br)c1OC
Time after treatment 24 h
  PER2::LUC luminescence: 1.03
Time after treatment 30 h
  PER2::LUC luminescence: 0.993

## N#CCC(C1CCCC1)n1cc(-c2ncnc3[nH]ccc23)cn1 (stereo not given)
Time after treatment 24 h
  PER2::LUC luminescence: 1.26
Time after treatment 30 h
  PER2::LUC luminescence: 1.51

## O=S(=O)(O)c1cc(N=C=S)ccc1/C=C/c1ccc(N=C=S)cc1S(=O)(=O)O
Time after treatment 24 h
  PER2::LUC luminescence: 0.832
Time after treatment 30 h
  PER2::LUC luminescence: 0.684

## CCN(CC)CCNC(=O)COc1ccc(OC)cc1
Time after treatment 24 h
  PER2::LUC luminescence: 1.38
Time after treatment 30 h
  PER2::LUC luminescence: 1.49

## Oc1cc(O)cc(/C=C/c2ccc(O)c(O)c2)c1
Time after treatment 24 h
  PER2::LUC luminescence: 1.15
Time after treatment 30 h
  PER2::LUC luminescence: 1.09

## N#CC[C@H](C1CCCC1)n1cc(-c2ncnc3[nH]ccc23)cn1
Time after treatment 24 h
  PER2::LUC luminescence: 0.99
Time after treatment 30 h
  PER2::LUC luminescence: 1.13

## Oc1ccc(/C=C/c2cc(O)cc(O)c2)cc1
Time after treatment 24 h
  PER2::LUC luminescence: 1.46
Time after treatment 30 h
  PER2::LUC luminescence: 1.29

## CC1(O)CCC(C(C)(C)O)CC1 (stereo not given)
Time after treatment 24 h
  PER2::LUC luminescence: 0.901 and 0.99
Time after treatment 30 h
  PER2::LUC luminescence: 0.986 and 0.688

## COc1ccc([C@@H]2CC(=O)c3c(O)cc(OC4O[C@H](CO[C@H]5O[C@@H](C)[C@@H](O)[C@@H](O)[C@H]5O)[C@H](O)[C@H](O)[C@H]4O)cc3O2)cc1O (stereo not given in full)
Time after treatment 24 h
  PER2::LUC luminescence: 1.02
Time after treatment 30 h
  PER2::LUC luminescence: 1.03

## NC1(C(=O)O)C[C@@H](C(=O)O)[C@H](C(=O)O)C1 (racemic)
Time after treatment 24 h
  PER2::LUC luminescence: 0.98
Time after treatment 30 h
  PER2::LUC luminescence: 0.892

## COc1ccc2c(c1)OCc1c-2oc2cc(OC)ccc12
Time after treatment 24 h
  PER2::LUC luminescence: 1.52
Time after treatment 30 h
  PER2::LUC luminescence: 1.8

## CCN(CC)CCNC(=O)c1ccc(N)cc1
Time after treatment 24 h
  PER2::LUC luminescence: 1.11
Time after treatment 30 h
  PER2::LUC luminescence: 1.27

## O=C1N=c2ccccc2=C1c1c(O)[nH]c2ccccc12
Time after treatment 24 h
  PER2::LUC luminescence: 0.942
Time after treatment 30 h
  PER2::LUC luminescence: 0.677

## O=Nc1c(-c2c(O)[nH]c3cc(Br)ccc23)[nH]c2ccccc12
Time after treatment 24 h
  PER2::LUC luminescence: 0.663
Time after treatment 30 h
  PER2::LUC luminescence: 0.788

## CCCN(CCC)S(=O)(=O)c1ccc(C(=O)O)cc1
Time after treatment 24 h
  PER2::LUC luminescence: 0.832
Time after treatment 30 h
  PER2::LUC luminescence: 0.861

## CCCCN1CCCC1CNC(=O)c1cc(C#N)c2ccccc2c1OC (stereo not given)
Time after treatment 24 h
  PER2::LUC luminescence: 1
Time after treatment 30 h
  PER2::LUC luminescence: 1.58

## CCN(CC)CCNC(=O)c1cc(S(C)(=O)=O)ccc1OC
Time after treatment 24 h
  PER2::LUC luminescence: 0.984
Time after treatment 30 h
  PER2::LUC luminescence: 0.88

## COc1ccc2c(c1)OC/C(=C\c1ccc(OC)c(O)c1)C2=O
Time after treatment 24 h
  PER2::LUC luminescence: 0.879
Time after treatment 30 h
  PER2::LUC luminescence: 0.794

## c1ccc2[nH]c(-c3cscn3)nc2c1
Time after treatment 24 h
  PER2::LUC luminescence: 1.41
Time after treatment 30 h
  PER2::LUC luminescence: 1.35

## OC1c2ccccc2N=C2CCCN21 (stereo not given)
Time after treatment 24 h
  PER2::LUC luminescence: 0.854
Time after treatment 30 h
  PER2::LUC luminescence: 0.868

## CC(C)NC[C@@H](O)COc1ccc(CC(N)=O)cc1
Time after treatment 24 h
  PER2::LUC luminescence: 1.01
Time after treatment 30 h
  PER2::LUC luminescence: 0.958

## CCc1c(C(=O)NNC(=O)[C@@H](O)c2cc(F)cc(F)c2)ccc(O)c1C
Time after treatment 24 h
  PER2::LUC luminescence: 1.02
Time after treatment 30 h
  PER2::LUC luminescence: 1.09

## COc1cc(N(C)CCN(C)C)c(N)cc1Nc1nccc(-c2cn(C)c3ccccc23)n1
Time after treatment 24 h
  PER2::LUC luminescence: 0.57
Time after treatment 30 h
  PER2::LUC luminescence: 0.54

## CN(C)Cc1nc(-c2cn(C)c3ccccc23)no1
Time after treatment 24 h
  PER2::LUC luminescence: 0.847
Time after treatment 30 h
  PER2::LUC luminescence: 0.949

## Nc1nc2ccc(OC(F)(F)F)cc2s1
Time after treatment 24 h
  PER2::LUC luminescence: 1.26 and 0.999
Time after treatment 30 h
  PER2::LUC luminescence: 1.5 and 1.06

## CN(C)CC1CCC2=C(C1=O)C(c1ccc(Cl)c(Cl)c1)C1=C(CCC(CN(C)C)C1=O)O2 (stereo not given)
Time after treatment 24 h
  PER2::LUC luminescence: 1.15
Time after treatment 30 h
  PER2::LUC luminescence: 1.08

## O=C(Nc1cccc(C(F)(F)F)c1)Nc1cc(Cl)ccc1C(=O)O
Time after treatment 24 h
  PER2::LUC luminescence: 1.07
Time after treatment 30 h
  PER2::LUC luminescence: 1

## CC12CCC3c4ccc(O)cc4CCC3C1CCC2O (stereo not given)
Time after treatment 24 h
  PER2::LUC luminescence: 0.721
Time after treatment 30 h
  PER2::LUC luminescence: 0.751

## C[C@H]1COC2(CCN(c3nc(=O)c4cc(C(F)(F)F)cc([N+](=O)[O-])c4s3)CC2)O1 (racemic)
Time after treatment 24 h
  PER2::LUC luminescence: 1.32
Time after treatment 30 h
  PER2::LUC luminescence: 1.39

## COc1ccc2c(C)cc(=O)oc2c1
Time after treatment 24 h
  PER2::LUC luminescence: 0.984
Time after treatment 30 h
  PER2::LUC luminescence: 1.02

## O=C(O)c1ccc(S(=O)(=O)N(Cl)Cl)cc1
Time after treatment 24 h
  PER2::LUC luminescence: 0.921
Time after treatment 30 h
  PER2::LUC luminescence: 1.67

## CC(C)(C)c1ccc(-c2nc3ccccc3[nH]2)cc1
Time after treatment 24 h
  PER2::LUC luminescence: 0.03
Time after treatment 30 h
  PER2::LUC luminescence: 0.034

## O=C(NCc1nc2ccccc2c(=O)n1-c1ccc(F)cc1)Nc1ccc(Cl)c(C(F)(F)F)c1
Time after treatment 24 h
  PER2::LUC luminescence: 1
Time after treatment 30 h
  PER2::LUC luminescence: 0.929

## O=C1Cc2c([nH]c3ccc(Br)cc23)-c2ccccc2N1
Time after treatment 24 h
  PER2::LUC luminescence: 1.15
Time after treatment 30 h
  PER2::LUC luminescence: 1.88

## O=C(O)CC1CCC(c2ccc(-c3ccc4nc(C(=O)NCc5ccc(OC(F)(F)F)cc5)cn4c3)cc2)CC1 (stereo not given)
Time after treatment 24 h
  PER2::LUC luminescence: 1
Time after treatment 30 h
  PER2::LUC luminescence: 1.1

## C[C@H]1CC[C@@H](C(C)(C)O)CC2=C1CC[C@@H]2C
Time after treatment 24 h
  PER2::LUC luminescence: 1.46
Time after treatment 30 h
  PER2::LUC luminescence: 1.05

## CC(C)=CCC[C@@H](C)[C@H]1CC[C@@]2(C)C3=C(CC[C@]12C)[C@@]1(C)CC[C@H](O)C(C)(C)[C@@H]1CC3
Time after treatment 24 h
  PER2::LUC luminescence: 1.06
Time after treatment 30 h
  PER2::LUC luminescence: 0.995

## O=C1Nc2cc(Br)ccc2/C1=C1/Nc2ccccc2/C1=N\O
Time after treatment 24 h
  PER2::LUC luminescence: 0.773
Time after treatment 30 h
  PER2::LUC luminescence: 1.09

## CCC1=C[C@H]2CN(C1)Cc1c([nH]c3ccccc13)[C@@](C(=O)OC)(c1cc3c(cc1OC)N(C)[C@H]1[C@@](O)(C(=O)OC)[C@H](OC(C)=O)[C@]4(CC)C=CCN5CC[C@]31[C@@H]54)C2
Time after treatment 24 h
  PER2::LUC luminescence: 0.279
Time after treatment 30 h
  PER2::LUC luminescence: 0.324

## O=Nc1c(-c2c(O)[nH]c3ccccc23)[nH]c2ccccc12
Time after treatment 24 h
  PER2::LUC luminescence: 1.72
Time after treatment 30 h
  PER2::LUC luminescence: 2.02

## CCS(=O)(=O)N1CC(CC#N)(n2cc(-c3ncnc4[nH]ccc34)cn2)C1
Time after treatment 24 h
  PER2::LUC luminescence: 1.09 and 0.875
Time after treatment 30 h
  PER2::LUC luminescence: 1.24 and 1.03

## COCc1c(C(C)C)nc(C(C)C)c(/C=C/[C@@H](O)C[C@@H](O)CC(=O)O)c1-c1ccc(F)cc1
Time after treatment 24 h
  PER2::LUC luminescence: 0.305
Time after treatment 30 h
  PER2::LUC luminescence: 0.274

## OC[C@H]1O[C@@H](n2cnc3c(N[C@H]4CCC[C@@H]4O)ncnc32)[C@@H](O)C1O (stereo not given in full)
Time after treatment 24 h
  PER2::LUC luminescence: 1.25
Time after treatment 30 h
  PER2::LUC luminescence: 0.88

## CCOc1ccc2nc(S(N)(=O)=O)sc2c1
Time after treatment 24 h
  PER2::LUC luminescence: 1.19
Time after treatment 30 h
  PER2::LUC luminescence: 1.28

## c1ccc(Cc2nc3ccccc3[nH]2)cc1
Time after treatment 24 h
  PER2::LUC luminescence: 1.17
Time after treatment 30 h
  PER2::LUC luminescence: 0.971

## CCN1CCC[C@H]1CNC(=O)c1c(O)c(Cl)cc(Cl)c1OC
Time after treatment 24 h
  PER2::LUC luminescence: 1.14 and 1.02
Time after treatment 30 h
  PER2::LUC luminescence: 0.977 and 0.877

## COc1cc(-c2oc3cc(O)ccc3c(=O)c2O)ccc1O
Time after treatment 24 h
  PER2::LUC luminescence: 1.13
Time after treatment 30 h
  PER2::LUC luminescence: 1.2

## O=C([O-])CN1CCN(CC(=O)[O-])CCN([C@H](CO)[C@H](O)CO)CCN(CC(=O)[O-])CC1.[Gd+3] (racemic)
Time after treatment 24 h
  PER2::LUC luminescence: 1.03
Time after treatment 30 h
  PER2::LUC luminescence: 1.04

## COc1cc(/C=C/c2ccc(O)cc2)cc(OC)c1
Time after treatment 24 h
  PER2::LUC luminescence: 1.03
Time after treatment 30 h
  PER2::LUC luminescence: 0.93

## CNC(=O)[C@H]1O[C@@H](n2cnc3c(N)ncnc32)[C@H](O)[C@@H]1O
Time after treatment 24 h
  PER2::LUC luminescence: 1.11
Time after treatment 30 h
  PER2::LUC luminescence: 1.03

## CCCCC/C=C\C[C@@H](O)/C=C/c1cccc(C[C@@H](O)CCCCO)n1
Time after treatment 24 h
  PER2::LUC luminescence: 1.07
Time after treatment 30 h
  PER2::LUC luminescence: 0.841

## NS(=O)(=O)c1ccc(C(=O)O)cc1
Time after treatment 24 h
  PER2::LUC luminescence: 0.746
Time after treatment 30 h
  PER2::LUC luminescence: 1.06

Reference: the supplement of paper PMC9334596
